p53null 32C tox = p53 null cell cytotoxicity, permissive temperature. H1299-neo p53 null cells, ATP luminescence, 24 h, 32C. 55,000 compounds, 0.62% hits. Potency, µM (highest dose often 46.1 µM), without a hit: at the highest dose activity change, negative = cytotoxicity, hits mostly cytotoxic;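 note: 0% = DMSO only and -100% = full killing by 100 µM tamoxifen; nearly all actives have a fitted effect of over 55% in size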
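Luminescent ATP readout gave cell viability of p53-null H1299-neo cells after a 24 h compound exposure at the permissive 32C. Titrations ran up to 46 uM, and AC50s were fitted with the standard Hill equation.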
PMP22 txn prim = PMP22 gene transcription modulation; Potency, µM (titrated, usually from 57.5 µM), for the others: at the top dose activity change, negative = inhibition, hits mostly inhibitors; 43,000 compounds, 2% hits; S16 Pmp22-F2sN Schwann cells, FLuc/NLuc coincidence luminescence, 24 h; active = clear falling dose curves in both reporters; inconclusive = both reporters move, but less clearly or upward; inactive = either reporter flat; the % is the NLuc reporter signal
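Rat S16 Pmp22-F2sN cells, 500-1,000/well in phenol red-free DMEM + 10% FBS, compound-treated 24 h (37C, 5% CO2). Luminescence: FLuc read, Stop&Glo added, NLuc read.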
OvCa metastasis = ovarian cancer metastasis inhibition, 3D TME model. SKOV3ip1-GFP adhesion/invasion on 3D omental model, fluorescence. Potency, µM (top dose mostly 45.8 µM), for inactives: at the top dose activity change, negative = inhibition, actives largely listed as inhibitors. 46,000 compounds, 0.1% hits;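 note: plate controls were DMSO wells for no effect and tomatine positive control wells for full effect; nearly all actives have a fitted effect of over 65% in size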
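Adhesion/invasion was scored as fixed GFP-labeled SKOV3ip1 cell counts (488/509 nm), normalized to DMSO and tomatine controls. Cancer cells in serum-free medium, with four compound doses (0.36-46 umol/L), sat 2 hr at RT then 16 hr at 37 C on a 48 hr fibroblast/mesothelial/ECM culture.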
p53null 39C kill = kills p53 null cells at the nonpermissive temperature. H1299 p53-null (neo) cells, 39C, ATPlite viability, 24 h. Potency, µM (top dose mostly 46.1 µM), for the others: at the top dose activity, negative = cell killing, most hits filed as cytotoxic. 55,000 compounds, 0.97% hits. AID 904;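 note: 0% = DMSO only and -100% = full killing by 100 µM tamoxifen; nearly all actives have a fitted effect of over 50% in size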
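Cells seeded at 600/well, 37C overnight. Compound added (up to 46 uM), plates shifted to 39C for 24 hr. ATPlite added, luminescence read after 20 min at room temperature.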
S16 viability = S16 Schwann cell cytotoxicity; S16 Pmp22-F2sN Schwann cells (luciferase reporters placed in the Pmp22 gene) viability, CellTiter-Glo, 24 h; AID 1508642; Potency, µM (series often up to 57.5 µM), for inactives: top-dose activity change, negative = cytotoxicity, most hits filed as cytotoxic; 43,000 compounds, 0.48% hits; note: nearly all actives have a fitted effect of over 65% in size
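Rat S16 Schwann reporter line, 24 h treatment with library compounds delivered at 23 nL per well. Cell viability by CellTiter-Glo luminescence.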
pS6 MEF inh = reduces mTORC1 signaling in Tsc2 and p53 null MEF cells | Potency, µM (series often up to 38.3 µM), for inactives: at the top dose activity change, negative = inhibition, hits mostly inhibitors | 44,000 compounds, 0.78% hits | AID 493208 | Tsc2-/- p53-/- MEF, phospho-rpS6 immunofluorescence/PI, 24 h;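 note: plate controls were DMSO for no effect and rapamycin for full effect; nearly all actives have a fitted effect of over 50% in size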
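Tsc2-/-, p53-/- mouse embryonic fibroblasts (empty-vector line) exposed to compound 24 hrs at 37 C, fixed, immunostained for phospho-rpS6 and counterstained with propidium iodide. Acumen laser scanning gives % positive cells from Alexa 488/PI ratio, thresholded using 7.5 nM rapamycin; PI count gives viability.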
Active calls of the source: *; i = inactive; ? = inconclusive; · = no result shown. Shown are actives, neighbours in structure and some others; about 3.1% of the full set was active somewhere. Unless noted, calls come from the whole dose curve; as a rule, active = well fitted curve in the direction sought with a large enough effect; inconclusive = small, poorly fitted or top-dose-only effect, or another doubt; inactive = no such curve, though single readings can be large; an effect the other way counts as inactive or inconclusive. Unless noted, % is set by controls: 0 for no effect and ±100 for the full control effect; potency is the fitted concentration of half-maximal effect.

SMILES	p53null 32C tox	PMP22 txn prim	OvCa metastasis	p53null 39C kill	S16 viability	pS6 MEF inh
CCCCN(C)C(=O)CSc1c2c(nc3ccc(Cl)cc13)CCCC2	1.1%	?	-4.5%	78.3%	-3.2%	18.5µM*
COc1cc2nc(SCC(=O)Nc3ccc(F)cc3)n3nc(CCn4c(C)nc5ccccc54)nc3c2cc1OC	12.0%	-18.2%	i	20µM*	17.3%	-15.8%
C[C@@H]1CC=CC=CC=CC=C[C@@H](O[C@@H]2O[C@H](C)[C@@H](O)[C@H](N)[C@H]2O)C[C@@H]2O[C@](O)(C[C@@H](O)C[C@@H]3O[C@@H]3C=CC(=O)O1)C[C@H](O)[C@@H]2C(=O)O	·	·	15.7%	·	·	·
COc1cc(C(=O)Nc2nc3c(s2)Cc2c(Br)ccc(OC)c2-3)cc(OC)c1OC	-22.9%	?	-0.2%	-25.6%	25.1µM*	0.3%
O=C(c1cc2ccc3cccnc3c2[nH]1)N1CCN(c2ccc(Cl)cc2)CC1	-10.5%	-4.7%	-1.3%	-14.8%	-4.6%	2.2%
Cn1cc(-c2ccc3nnc(C(F)(F)c4ccc5ncccc5c4)n3n2)cn1	·	·	4.6%	·	·	·
Nc1ccc2oc(-c3ccccn3)nc2c1	11.2µM*	·	·	-20.7%	·	·
O=C(NCCc1nc2ccccc2n1Cc1ccc(Cl)cc1Cl)c1ccco1	0.5%	?	-1.8%	?	5.2%	20.7µM*
CC1CCCCN1c1nc(-c2ccc(C(C)(C)C)cc2)nc2ccccc12 (stereo unspecified)	12.6µM*	-14.3%	i	15.8µM*	-0.5%	-11.1%
Cc1ccc(C2=CC(c3ccccc3F)n3c(nc4ccccc43)N2)cc1C (stereo unspecified)	12.6µM*	?	-5.5%	?	?	-0.7%
COCn1c(-c2ccc(OC)cc2)nc2ccccc21	14.1µM*	·	·	11.2µM*	·	·
CCCN(CCC)S(=O)(=O)c1ccc(C(=O)Nc2cccc(-c3nc4ccccc4[nH]3)c2)cc1	17.2%	18.9µM*	?	15.5%	?	-1.7%
COC(=O)c1ccc(NS(=O)(=O)c2ccc3[nH]c4c(c3c2)CCCC4)cc1	14.5%	?	6.1%	-16.7%	-23.0%	0.7%
CCOC1OC(=O)C[C@H]1NC(=O)[C@@H]1CCCN1C(=O)[C@@H](NC(=O)c1ccc(N)c(Cl)c1)C(C)(C)C (stereo partly specified)	·	·	-23.8%	·	·	·
Cc1ccccc1Nc1c(-c2ccc(N3CCOCC3)cc2)nc2ccc(Cl)cn12	?	-0.4%	1.9%	12.6µM*	-16.1%	0.4%
COc1ccc(Cl)cc1C1CC(=O)Nc2cc3c(cc21)OCCO3 (stereo unspecified)	7.9%	2.47µM*	-7.6%	?	?	?
CCc1ccccc1NC(=O)C(=O)NCCc1sc(-c2cccc(F)c2)nc1C	-5.8%	?	0.3%	-6.9%	8.9%	1.5%
CN1[C@H]2CC[C@H]1CC(OC(=O)c1c[nH]c3ccccc13)C2 (stereo partly specified)	·	·	-0.9%	·	·	·
Cc1nn(C(C)C(=O)NC2CCCCC2)c(=O)c2c1sc1ccccc12 (stereo unspecified)	-26.4%	39.8%	7.4%	12.6µM*	6.8%	1.04µM*
COc1cc(NC(=O)CSc2nc(-c3ccc(C(C)C)cc3)no2)cc(OC)c1	-29.7%	9.05µM*	-5.4%	-20.5%	-0.7%	-14.5%
O=C(NCCc1ccccc1)C(=O)NCC(c1cccnc1)N1CCN(c2ccc(F)cc2)CC1 (stereo unspecified)	-4.1%	?	-2.5%	11.2µM*	?	?
O=C(NCc1ccccc1)c1cc2sccc2n1Cc1ccc(Cl)cc1	-9.2%	-21.7%	i	14.8%	15.4%	-9.7%
COc1ccc(F)cc1S(=O)(=O)NCC(c1ccco1)S(=O)(=O)c1ccc(F)cc1 (stereo unspecified)	3.8%	18.9µM*	i	18.1%	15.8µM*	-4.5%
CC(C)Sc1ncc(Cl)c(C(=O)Nc2ccc(S(=O)(=O)N(C)c3ccccc3)cc2)n1	0.8%	?	5.3%	-10.4%	-22.1%	-9.9%
O=S(=O)(NCC(c1cccs1)S(=O)(=O)c1ccccc1)c1ccccc1 (stereo unspecified)	-2.7%	15µM*	i	4.6%	10µM*	?
SMILES	p53null 32C tox	PMP22 txn prim	OvCa metastasis	p53null 39C kill	S16 viability	pS6 MEF inh
CCc1nnc(NC(=O)c2nc(S(=O)(=O)Cc3ccc(C)cc3)ncc2Cl)s1	?	?	?	15.8µM*	?	?
O=C(C[C@@H]1CC=CCCC(=O)O[C@H](c2ccccc2)CNC1=O)NCc1ccc(Cl)cc1	·	·	41.8%	·	·	·
COC(=O)c1ccc(Nc2nnc(-c3ccc(C)c(S(=O)(=O)N4CCN(C)CC4)c3)c3ccccc23)cc1	15.3%	-44.4%	-10.4%	17.2%	?	20.7µM*
Cc1ccc(CN2c3ccccc3-c3nc(SCC(=O)Nc4c(C)cc(C)cc4C)ncc3S2(=O)=O)cc1	-9.6%	?	3.3%	-25.8%	28.2µM*	-7.9%
Cc1ccc(S(=O)(=O)c2nc(-c3cccs3)oc2SCC(=O)Nc2cc(C)cc(C)c2)cc1	-27.7%	?	?	?	0.8%	20.7µM*
CCc1ccc(S(=O)(=O)N(C(=O)c2ccncc2)c2ccc3oc(C)c(C(=O)OC)c3c2)cc1	67.0%	?	-4.0%	94.6%	?	?
COc1ccc(C(=O)Nc2nnc(C)s2)cc1	10µM*	1.7%	-6.1%	?	28.1%	-4.7%
Cc1cc(C)cc(NC(=O)Cn2cc(C(=O)C3CCCCC3)c3ccccc32)c1	-17.9%	?	5.7%	?	2.1%	-25.3%
O=C(NCCCc1nc2ccccc2n1Cc1ccc(Cl)cc1Cl)c1ccco1	0.9%	·	i	-0.1%	·	-1.8%
CCCOc1ccc(C(=O)Nc2ccc(NC(=O)c3ccccc3)c(Br)c2)cc1	-13.2%	?	i	-10.1%	?	18.5µM*
O=C(CSc1nnc(-c2ccccc2F)o1)Nc1ccccc1Cl	-20.8%	9.3%	i	7.94µM*	-16.9%	-3.5%
